Source: the supplement of paper PMC8975748
Where a name gives a salt, the structure may show the parent alone.

What follows are compounds tested on Saccharomyces cerevisiae BY4741 SeMeCo community (assay: z-score of subpopulation abundance vs DMSO median, subpopulation auxotrophic for LUM; higher = larger share of this subpopulation than in DMSO controls). Details: 10 µM; 24 h; SM minimal medium; subpopulation (auxotrophy): LUM.
Protocol: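 Fluorescent four-plasmid SeMeCo (self-establishing metabolically cooperating S. cerevisiae BY4741 community; plasmids pH-mRuby2, pL-mWasabi, pU-eCFP, pM-TagRFP657) was grown 24 h in minimal SM medium with each Selleck FDA-approved drug at 10 µM in 384-well plates. Cells were fixed and imaged by high-content confocal microscopy. For each auxotrophic subpopulation (and the prototroph), a z-score gives the deviation from the DMSO vehicle-control population median.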

In order of rising “z-score of subpopulation abundance” value:
1. C[C@](N)(Cc1ccc(O)c(O)c1)C(=O)O [Methyldopa]  -1.19
2. Cc1ncc([N+](=O)[O-])n1CC(O)CCl (stereo not given) [Ornidazole]  -0.87
3. CN1CCN2c3ncccc3Cc3ccccc3C2C1 (stereo not given) [Mirtazapine]  -0.74
4. Cc1ccc(Sc2ccccc2N2CCNCC2)c(C)c1  -0.73
5. CO[C@@]1(NC(=O)C(C(=O)O)c2ccc(O)cc2)C(=O)N2C(C(=O)O)=C(CSc3nnnn3C)CO[C@@H]21 (stereo not given in full) [Latamoxef sodium]  -0.71
6. C[N+]1(C)[C@@H]2C[C@@H](OC(=O)C(O)(c3cccs3)c3cccs3)C[C@H]1[C@@H]1O[C@@H]12 [Tiotropium Bromide hydrate]  -0.67
7. COc1ccc(C2CNC(=O)C2)cc1OC1CCCC1 (stereo not given) [Rolipram]  -0.59
8. C=CC[N+]1([C@H]2C[C@H]3[C@@H]4CC[C@H]5C[C@H](O)[C@@H](N6CCOCC6)C[C@]5(C)[C@H]4CC[C@]3(C)[C@H]2OC(C)=O)CCCC1 [Rocuronium Bromide]  -0.48
9. CCN(CC)CC#CCOC(=O)C(O)(c1ccccc1)C1CCCCC1 (stereo not given) [Oxybutynin chloride]  -0.46
10. O=C1[C@@H]2[C@H]3CC[C@H](C3)[C@@H]2C(=O)N1C[C@@H]1CCCC[C@H]1CN1CCN(c2nsc3ccccc23)CC1 [lurasidone]  -0.46
11. C[C@@H]1CN(c2c(F)c(N)c3c(=O)c(C(=O)O)cn(C4CC4)c3c2F)C[C@H](C)N1 [Sparfloxacin]  -0.41
12. COc1cc(NS(=O)(=O)c2ccc(N)cc2)nc(OC)n1 [SulfadiMethoxine sodium]  -0.37
13. COc1ncnc(NS(=O)(=O)c2ccc(N)cc2)c1OC [Sulfadoxine]  -0.34
14. CCN(CC)CCOCCOC(=O)C1(c2ccccc2)CCCC1 [Pentoxyverine Citrate]  -0.26
15. O=C(O)C1=C(CSc2nnnn2CS(=O)(=O)O)CS[C@@H]2[C@H](NC(=O)[C@H](O)c3ccccc3)C(=O)N12 [Cefonicid sodium]  -0.25
16. Cc1cc(C)nc(NS(=O)(=O)c2ccc(N)cc2)n1 [Sulfamethazine]  -0.16
17. Nc1nc2c(ncn2COC(CO)CO)c(=O)[nH]1 [Ganciclovir]  -0.04
18. Cc1onc(-c2c(F)cccc2Cl)c1C(=O)N[C@@H]1C(=O)N2[C@@H]1SC(C)(C)[C@@H]2C(=O)O [Flucloxacillin sodium]  -0.02
19. CN1C2CCCC1CC(NC(=O)c1nn(C)c3ccccc13)C2 (stereo not given) [Granisetron HCl]  0.06
20. C[C@@H](O)[C@H]1C(=O)N2C(C(=O)OCOC(=O)C(C)(C)C)=C(SC3CN(C4=NCCS4)C3)[C@H](C)[C@H]12 [Tebipenem Pivoxil]  0.09
21. CCC1(c2ccccc2)C(=O)NCNC1=O [Primidone]  0.18
22. N=C(N)NC(=O)c1nc(Cl)c(N)nc1N [Amiloride HCl]  0.19
23. O=c1ccn(C2CC(O)C(CO)O2)c(=O)[nH]1 (stereo not given) [2-deoxyuridine]  0.23
24. CCc1nn(CCCN2CCN(c3cccc(Cl)c3)CC2)c(=O)n1CCOc1ccccc1 [Nefazodone hydrochloride]  0.49
25. NC[C@H]1O[C@H](O[C@H]2[C@H](O)[C@@H](O[C@H]3O[C@H](CO)[C@@H](O)[C@H](N)[C@H]3O)[C@H](N)C[C@@H]2N)[C@H](O)[C@@H](O)[C@@H]1O [Kanamycin sulfate]  0.52
26. C[N+]1(C)CCC(OC(=O)C(O)(c2ccccc2)C2CCCC2)C1 (stereo not given) [Glycopyrrolate]  0.56
27. COc1cnc(NS(=O)(=O)c2ccc(N)cc2)nc1 [Sulfameter]  0.64
28. OCCN1CCN(CCCN2c3ccccc3Sc3ccc(Cl)cc32)CC1 [Perphenazine]  0.66
29. COc1ccc(C(Cl)=C(c2ccc(OC)cc2)c2ccc(OC)cc2)cc1 [Chlorotrianisene]  0.76
30. CC(=O)OC1CC2(C)C(CC(O)C3C4(C)CCC(O)C(C)C4CCC32C)C1=C(CCC=C(C)C)C(=O)O (stereo not given) [Fusidine]  1.09
31. C[C@H]1COc2c(N3CCN(C)CC3)c(F)cc3c(=O)c(C(=O)O)cn1c23 [Levofloxacin hydrate]  1.66
32. CN1CCN(CCCN2c3ccccc3Sc3ccc(Cl)cc32)CC1 [Prochlorperazine dimaleate salt]  1.88
33. CCCCCCCCOc1ccccc1C(=O)Nc1ccc(C(=O)OCC[N+](C)(CC)CC)cc1 [Otilonium Bromide]  2.14
34. COc1nc2ccc(Br)cc2cc1[C@@H](c1ccccc1)[C@@](O)(CCN(C)C)c1cccc2ccccc12 [Bedaquiline fumarate]  3.68
35. Nc1nc(=O)[nH]cc1F [Flucytosine]  4.96
36. Clc1ccccc1C(c1ccccc1)(c1ccccc1)n1ccnc1 [Clotrimazole]  5.41
37. CO[C@H]1C[C@@H]2CC[C@@H](C)[C@@](O)(O2)C(=O)C(=O)N2CCCC[C@H]2C(=O)O[C@H]([C@H](C)C[C@@H]2CC[C@H](n3cnnn3)[C@H](OC)C2)CC(=O)[C@H](C)/C=C(\C)[C@@H](O)[C@@H](OC)C(=O)[C@H](C)C[C@H](C)/C=C/C=C/C=C/1C [Zotarolimus(ABT-578)]  5.72
38. CC[C@@H]([C@H](C)O)n1ncn(-c2ccc(N3CCN(c4ccc(OC[C@@H]5CO[C@@](Cn6cncn6)(c6ccc(F)cc6F)C5)cc4)CC3)cc2)c1=O [Posaconazole]  7.85
39. Cc1cc(CC(C)CC(C)(C)C)n(O)c(=O)c1 (stereo not given) [Piroctone Olamine]  16
40. Cc1ccc2c(Cl)cc(Cl)c(O)c2n1 [Chlorquinaldol]  16.2
